Measurements: PubChem BioAssay AID743157 (Broad Institute, 2013)
A number with no mark means an inactive call. Active and inactive are the calls of the source.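 Rule for the calls: active = cell killing, with a fitted active concentration at or below twice the top valid dose tested; inconclusive = flat fit with 30 to 70 percent signal loss, or poor fit; inactive = effect in the rising direction, plus the rest.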

assay: A549 cell cytotoxicity, dose response, cytotoxicity control, CellTiter-Glo luminescence, dry powder, set 4 (AID 743157); conditions: A549 viability, CellTiter-Glo ATP luminescence, 72 h; series mostly up to 50 µM

| Compound | outcome | activity change, negative = cytotoxicity |
| --- | --- | --- |
| Cc1c(C(=O)O)sc2nc(/C=C/c3ccc4[nH]ccc4c3)[nH]c(=O)c12 | inactive |  |
| Cc1c(C(=O)O)sc2nc(CCc3cccc(O)c3)[nH]c(=O)c12 | inactive |  |
| Cc1c(C(=O)O)sc2nc(/C=C/c3ccc(O)cn3)[nH]c(=O)c12 |  | 4.16% [at 1.2 µM] |
| Cc1c(C(=O)O)sc2nc(/C=C/c3ccc4cc[nH]c4c3)[nH]c(=O)c12 | inactive |  |
| Cc1c(C(=O)O)sc2nc(/C=C/c3ccc4ccccc4c3)[nH]c(=O)c12 | inactive |  |
| Cc1c(C(=O)O)sc2nc(/C=C/c3cccc(=O)[nH]3)[nH]c(=O)c12 | inactive |  |
| Cc1c(C(=O)O)sc2nc(/C=C/c3cccc(N4CCNCC4)c3)[nH]c(=O)c12 | inactive |  |
| Cc1c(C(=O)O)sc2nc(/C=C/c3ccnc4ccccc34)[nH]c(=O)c12 | inactive |  |
| Cc1c(C(=O)O)sc2nc(/C=C/c3cccc(N4CCOCC4)n3)[nH]c(=O)c12 | inactive |  |
| Cc1c(C(=O)O)sc2nc(/C=C/c3cccc(O)c3)[nH]c(=O)c12 | inactive |  |
| Cc1c(C(=O)O)sc2nc(/C=C/c3cccc(C(F)(F)F)c3)[nH]c(=O)c12 | inactive |  |
| Cc1c(C(=O)O)sc2nc(/C=C/C=C/c3ccccc3)[nH]c(=O)c12 | inactive |  |
| Cc1c(C(=O)O)sc2nc(/C=C/c3cccc(OC(F)(F)F)c3)[nH]c(=O)c12 | inactive |  |
| Cc1c(C(=O)O)sc2nc(/C=C/c3ccccc3)[nH]c(=O)c12 | inactive |  |
| Cc1c(C(=O)O)sc2nc(/C=C/c3cccc([N+](=O)[O-])c3)[nH]c(=O)c12 | inactive |  |
| COc1cccc(/C=C/c2nc3sc(C(=O)O)c(C)c3c(=O)[nH]2)c1 | inactive |  |
| Cc1c(C(=O)O)sc2nc(/C=C/c3cccc(N)c3)[nH]c(=O)c12 | inactive |  |
| Cc1c(C(=O)O)sc2nc(/C=C/c3ccncc3)[nH]c(=O)c12 | inactive |  |
| Cc1c(C(=O)O)sc2nc(/C=C/c3cc4ccccc4cn3)[nH]c(=O)c12 | inactive |  |
| Cc1c(C(=O)O)sc2nc(/C=C/c3cccc(C(N)=O)c3)[nH]c(=O)c12 | inactive |  |
| Cc1c(C(=O)O)sc2nc(/C=C/c3ccc(N)nc3)[nH]c(=O)c12 | inactive |  |
| Cc1c(C(=O)O)sc2nc(/C=C/c3cccc(F)c3)[nH]c(=O)c12 | inactive |  |
| Cc1c(C(=O)O)sc2nc(/C=C/C3CC3)[nH]c(=O)c12 | inactive |  |
| Cc1c(C(=O)O)sc2nc(/C=C/c3cnc4ccccc4c3)[nH]c(=O)c12 | inactive |  |
| Cc1c(C(=O)O)sc2nc(/C=C/c3ccccn3)[nH]c(=O)c12 | inactive |  |
| Cc1c(C(=O)O)sc2nc(/C=C/c3ccccc3O)[nH]c(=O)c12 | inactive |  |
| Cc1c(C(=O)O)sc2nc(/C=C/c3cccc(C(=O)O)c3)[nH]c(=O)c12 | inactive |  |
| Cc1c(C(=O)O)sc2nc(/C=C/c3ccc4[nH]ccc4n3)[nH]c(=O)c12 |  | 6.14% [at 12 µM] |
| Cc1c(C(=O)O)sc2nc(/C=C/c3cccnc3)[nH]c(=O)c12 | inactive |  |
| Cc1c(C(=O)O)sc2nc(/C=C/c3cccnc3N)[nH]c(=O)c12 |  | -7.98% [at 12 µM] |
